Most compounds without a hit are left out; they make up all but 21% or so of the library.
NS1 function inh: inhibitors of influenza NS1 protein function | Potency, µM (doses to about 46.1 µM), for the others: at the highest dose activity, positive = more growth | 0.4% of 270,000 active | AID 2326; calls by dose curve; also: potency is read from the fitted curve at half-maximal effect; actives are rising curves; nearly all actives have a fitted effect of over 50% in size
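A cell-based growth assay was used: compounds that relieve NS1-induced slow growth of budding yeast raise OD600. Assay medium was yeast nitrogen base with ammonium sulphate and -URA supplement, pH 6.0, with 2% galactose.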
Pf growth 96h: P. falciparum growth inhibition at 96 hours; P. falciparum luciferase reporter growth, 96 h; Potency, µM (series often up to 28.7 µM), inactives show at the top dose activity change, negative = inhibition, usual class: inhibitors; 6.9% of 320,000 active; also: potency is read from the fitted curve at half-maximal effect; % is scaled to controls: 0 for no effect and ±100 for the full control effect
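Two-generation exposure (96 h) targets delayed-death phenotype. Reporter parasites carrying integrated firefly luciferase, in red cells at 2% hematocrit and 0.05% parasitemia final, kept at 37 C, 5% CO2; luminescence loss indicates inhibition.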
CHX counter: affects cycloheximide protein synthesis inhibition readout, counter-screen. max response, %. AID 2314. cell reporter, cycloheximide protein synthesis inhibition counterscreen. 12% of 300,000 active; in the data active = max response mostly above about 13%, no sharp cut-off; inactive = mostly below about 14%; also: read at 38.3 µM for the half of the compounds with a filed dose; 0% is about no effect
Shiga toxin inh: inhibitors of Shiga toxin in Vero cells | Vero cells, Shiga toxin protein synthesis inhibition reporter | inhibition, % at 38.7 µM | 9.2% of 290,000 active | AID 2315; in the data active = inhibition mostly above about 28%, no sharp cut-off; inactive = mostly below about 43%; also: 0% is about no effect
Pf growth 48h: P. falciparum growth inhibition at 48 hours (one generation) | 5.9% of 310,000 active | P. falciparum luciferase growth in erythrocytes, 48 h | AID 504832 | Potency, µM (highest dose often 28.7 µM), for inactives: at the highest dose activity change, negative = inhibition, usual class: inhibitors; also: potency is read from the fitted curve at half-maximal effect; % is scaled to controls: 0 for no effect and ±100 for the full control effect
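Compounds are pin-transferred into medium, infected erythrocytes (2% hematocrit, 0.1% parasitemia final) are added, and plates sit one parasite generation at 37 C in 5% CO2. Detection reagent is then added and luminescence measured.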
Sm TGR inh: inhibitors of Schistosoma mansoni thioredoxin glutathione reductase. Q962Y6. 3% of 360,000 active. purified TGR, DTNB reduction, TNB absorbance 405 nm. Potency, µM (series often up to 114 µM), inactives show at the highest dose activity change, negative = inhibition, actives largely listed as inhibitors; also: potency is read from the fitted curve at half-maximal effect; % is scaled to controls: 0 for no effect and ±100 for the full control effect; nearly all actives have a fitted effect of over 60% in size
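Kinetic colorimetric format: TGR-catalysed, NADPH-driven DTNB reduction monitored via TNB absorbance. Enzyme dispensed at 20 nM; compound exposure 15 min at room temperature before reaction start.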
The depositor's hits bear a star; ? = inconclusive; · = no result shown; [ ] = dose if it differs, or a comment. Unless noted, calls follow the shape of the dose curve; as a rule, active = well fitted curve in the direction sought with a large enough effect; inconclusive = small, poorly fitted or top-dose-only effect, or another doubt; inactive = no such curve, though single readings can be large; an effect the other way counts as inactive or inconclusive.

SMILES	NS1 function inh	Pf growth 96h	CHX counter	Shiga toxin inh	Pf growth 48h	Sm TGR inh
CN(C)c1ccc(C(CNC(=O)c2ccccc2)N2CCc3ccccc32)cc1 (centres undefined)	·	·	·	·	·	-18%
O=C(N/N=C1\CCCCc2ccccc21)c1ccccn1	·	-2%	44*	90*	87%	-1%
COc1ccc(N2CCN(C(=O)CN3CCN(C(c4ccccc4)c4ccccc4)CC3)CC2)cc1	4%	0%	1	-9	?	-2%
CCSc1nnc(NC(=O)[C@@H](NC(=O)c2cccc(C)c2)C(C)C)s1	-8%	17%	-1	-1	3%	3%
Cc1ccc(C2=NN(C(=O)CCC(=O)O)C(c3cn(-c4ccccc4)nc3-c3ccc(C)cc3)C2)cc1 (centres undefined)	·	-14%	-4	-4	?	-18%
O=C(/C=C/c1ccc2c(c1)OCCO2)c1ccccc1	-65%	44%	42*	74*	135%	-26%
Nc1cccc2c1C(=O)N(CCOc1ccc(F)cc1)C2=O	-5%	56%	54*	140*	11%	-7%
Clc1ccc(-c2c[n+](Cc3ccc(Br)cc3)c3n2CCCCC3)cc1	-1%	0.059µM*	5	8	0.41µM*	5%
C/C(=N\NC(=O)c1nnn(-c2nonc2N)c1CSc1ccccc1)c1ccc2c(c1)OCO2	15%	6%	-5	1	3%	1%
O=C(N/N=C/c1cn(-c2cccs2)nc1-c1ccccc1)c1ccccc1Br	17%	?	25*	55	11%	-3%
COC(=O)C1=C(C)NC(C)=C(C(=O)OC)C1c1ccc(-c2cccc([N+](=O)[O-])c2)o1	5%	?	5	-7	?	40µM*
COc1ccc(N2CC(C(=O)N3CCN(c4ccccc4OC)CC3)CC2=O)cc1 (centres undefined)	0%	-12%	-9	-6	13%	-8%
Cn1c(CCN2CCCCC2)nc2cc(NC(=O)Nc3ccccc3)ccc21	-4%	82%	-3	-7	?	-28%
O=C(COc1cccc(Br)c1)Nc1ccc(N2CCOCC2)cc1N1CCOCC1	·	3%	·	·	?	8%
CCCSc1nc(O)c(C2OC(=O)c3c2ccc(OC)c3OC)c(=O)n1-c1ccccc1 (centres undefined)	26%	-6%	-2	-5	·	11µM*
O=C(Nc1nc2ccccc2n1CCN1CCCC1)C1CCCCC1	-8%	75%	-2	-48	?	1%
Cc1c(Cl)cccc1NC(=O)CN1C(=O)COc2ccc(S(=O)(=O)N3CCOCC3)cc21	·	·	·	·	·	-1%
CC1Oc2ccccc2N(Cc2ccccc2F)C1=O (centres undefined)	-7%	?	-4	5	0%	-19%
Nc1ccc2nc(SCC(=O)N3CCN(c4ccccc4)CC3)sc2c1	-3%	?	3	-11	-15%	-1%
CNc1oc(Cc2ccccc2)nc1S(=O)(=O)c1ccc(Cl)cc1	-1%	?	-4	-2	-8%	13µM*
COc1ccc(-c2nc(SC(CC(=O)NCCN3CCOCC3)c3cccs3)n[nH]2)cc1 (centres undefined)	·	-21%	-3	11	?	5%
C/C(=N\Nc1ncc(Cl)cc1Cl)c1ccc(OC(F)F)cc1	-1%	80%	50*	42*	35%	-5%
CCOC(=O)C1CCN(C(=O)c2cc3cc(Cl)ccc3[nH]2)CC1	2%	?	23*	49*	?	1%
C=C(C)C(=O)OC1(C(F)(F)F)Oc2cc(C)ccc2NC1=O (centres undefined)	-37%	-5%	56*	93*	?	40µM*
CCc1cccc(NC(=O)c2c(C)oc3nc(C)nc(N4CCCC4)c23)c1	·	·	·	·	·	3%
SMILES	NS1 function inh	Pf growth 96h	CHX counter	Shiga toxin inh	Pf growth 48h	Sm TGR inh
Cc1cccc(NC(=S)Nc2cccc(C(F)(F)F)c2)n1	10%	?	-2	-4	?	-7%
CCc1ccc(CNC(=O)c2ccc(NC(=O)C3=CSCCO3)cc2)cc1	0%	?	33*	21*	2%	-23%
CN(C)c1cccc(C(=O)N2CCC(c3c[nH]c4ccccc34)(c3c[nH]c4ccccc34)CC2)c1	·	·	·	·	·	-12%
COC(=O)c1cc2oc(C)cc2n1CC(=O)Nc1ccc(C)c(C)c1	-11%	1.7µM*	-2	23	0%	-19%
COC(=O)C1=C(C)NC(C)=C(C(=O)OC)C1c1ccc2ccccc2n1	8%	·	-2	-11	-20%	-3%
COc1ccccc1CNC(=O)c1ccc2c(c1)nc(C)n2-c1cccc(C)c1	·	·	·	·	·	2%
CCC(Cc1ccccc1)NC(=O)c1cc(S(=O)(=O)N2CCCCC2)c[nH]1 (centres undefined)	-13%	2.9µM*	2	-8	-19%	-3%
O=C(Cc1ccccc1)N1CCN(S(=O)(=O)c2cccc([N+](=O)[O-])c2)CC1	1%	25%	-2	13	1%	0%
COc1ccc2c(c1)OC[C@H]1[C@H]2N2C(=O)c3cc(OC)ccc3NC(=O)[C@@]2(C)[C@H]1c1ccccc1	·	6.6µM*	·	·	5.2µM*	3%
NCCCC[C@H](NC(=O)[C@H](CS)NC(=O)[C@@H](N)Cc1cnc[nH]1)C(=O)N[C@@H](Cc1ccccc1)C(=O)N[C@@H](Cc1c[nH]c2ccccc12)C(=O)N[C@@H](Cc1c[nH]c2ccccc12)C(=O)O	·	·	-1	-5	·	·
CCCN1CCC(=NNc2ccc(C(=O)O)cc2)CC1	7%	61%	30*	40*	113%	-2%
CN(C)c1ccc(C=Nc2ccc(N(C)C)cc2)cc1	-9%	-19%	36*	78*	?	-22%
COc1cccc(-c2nc(C=O)cs2)c1	·	5%	13	31*	5%	6%
COc1ccc(-c2cc(C(F)F)n3ncc(C(=O)N4CCN(C(=O)c5ccco5)CC4)c3n2)cc1	-10%	?	0	9	?	28µM*
CCOC(=O)C1CCN(Cc2nc(-c3ccc(OC)c(OC)c3)no2)CC1	-8%	·	-4	-14	?	-18%
CC(C)CN=C(NS(=O)(=O)c1ccccc1)C(Cl)(Cl)Cl	-20%	10µM*	16	13	2.6µM*	-27%
Cc1ccc(N(CC(=O)Nc2ccccc2-c2ccccc2)S(=O)(=O)c2ccccc2)cc1	?	6.6µM*	1	-4	?	4%
CC(C)(CNC(=O)c1cccc(S(=O)(=O)Nc2ccc(Br)cc2)c1)N1CCOCC1	·	?	·	·	-28%	-5%
C/C(=N\S(=O)(=O)c1ccc(C)cc1)N1CCCCC1	5%	12µM*	-1	18	1%	-2%[57.1 µM]
COc1ccc(NC(=O)CCNC(=O)c2ccco2)c(OC)c1	11%	58%	28*	17	9%	?
COc1ccc(-c2cc(C(=O)O)c3ccccc3n2)c(OC)c1	-2%	4%	-2	1	-1%	-2%
Cc1cccc(C(=O)O/N=C(\N)c2ccc(Br)cc2)c1	-41%	?	56*	63	·	-24%
O=C(CCCC(=O)N1CCCC1)N1CCCC1	1%	12%	19	27*	·	23%
O=C(c1cnn2c(C(F)(F)F)cc(-c3ccc4c(c3)OCO4)nc12)N1CCCCC1	-14%	8.3µM*	-4	3	0%	1%
CCOc1ccc(Nc2oc(-c3cccs3)nc2C#N)cc1	-9%	183%	17	65	?	2%
Cc1ccccc1NC(=S)Nc1ccc2cn[nH]c2c1	·	42%	8	41	37%	-20%
Cc1cccc(NC(=O)C(=O)NCCc2csc(-c3ccc(F)cc3)n2)c1C	·	·	·	·	·	5%

Screening data (PubChem BioAssay)
